Screening results from PubChem BioAssay.
ELG1 repair inh – blocks ELG1-dependent DNA repair in HEK293T cells; Potency, µM (doses to about 46.1 µM), hits mostly inhibitors; HEK293T ELG1-luciferase reporter, luminescence, 16 h; DNA damage induced by 5-fluorouridine; 330,000 compounds, 2.3% hits; also: nearly all actives have a fitted effect of over 55% in size
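Step one: seed 2,000 cells per well. Step two: pin-transfer compound or DMSO alongside 5-fluorouridine. Step three: incubate 16 hr, 37 °C, 5% CO2. Step four: add ONE-Glo, wait 30 min, read luminescence.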
SMN2 splice enh – SMN2 splice variant enhancement. Potency, µM (titrated, usually from 46.1 µM), actives largely listed as activators. HEK293 SMN2-luciferase splicing reporter, luminescence, 30-36 h. 210,000 compounds, 2.8% hits; also: nearly all actives have a fitted effect of over 55% in size
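qHTS luciferase splicing reporter: luminescence rises when SMN2 exon 7 is included in transfected HEK293 cells. Compound exposure lasted 30-36 h at 37C, with 4.5 mM final sodium butyrate as control, followed by a ONE-Glo read.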
Rab9 prom act – activates the Rab9 promoter; Potency, µM (highest dose often 9.22 µM), hits mostly activators; Huh7 Rab9 promoter-luciferase reporter, luminescence, 24 h; AID 485297; 320,000 compounds, 2.8% hits; also: nearly all actives have a fitted effect of over 60% in size
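Stable Rab9-luc Huh7, 1500 cells/well, 2 h settle; cmpd in DMSO, 24 h, 37 °C/5% CO2; luciferase reagent 10 min RT; luminescence.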
FLuc counter – firefly luciferase modulation, counter-screen for miR-21 project; Potency, µM (series often up to 57.5 µM), most hits filed as inhibitors; 360,000 compounds, 6.9% hits; P08659; AID 588342; purified FLuc, Km substrates, luminescence inhibition; also: nearly all actives have a fitted effect of over 55% in size
Target sequence (P08659 whole entry, looked up): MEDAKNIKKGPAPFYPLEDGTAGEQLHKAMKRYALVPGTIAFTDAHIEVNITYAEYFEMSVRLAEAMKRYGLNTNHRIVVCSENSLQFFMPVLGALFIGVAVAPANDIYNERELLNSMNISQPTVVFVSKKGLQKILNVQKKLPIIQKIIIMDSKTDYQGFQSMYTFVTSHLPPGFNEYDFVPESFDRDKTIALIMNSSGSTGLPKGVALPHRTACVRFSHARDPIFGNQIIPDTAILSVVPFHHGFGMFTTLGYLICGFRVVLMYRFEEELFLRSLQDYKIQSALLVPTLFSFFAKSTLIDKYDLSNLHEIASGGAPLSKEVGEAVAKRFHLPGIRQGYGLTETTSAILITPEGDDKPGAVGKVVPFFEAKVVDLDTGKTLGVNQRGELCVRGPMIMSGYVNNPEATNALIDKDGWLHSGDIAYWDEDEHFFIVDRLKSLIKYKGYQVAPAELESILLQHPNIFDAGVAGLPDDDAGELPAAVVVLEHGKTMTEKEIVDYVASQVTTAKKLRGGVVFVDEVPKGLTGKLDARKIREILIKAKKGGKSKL
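Biochemical qHTS of compounds, final roughly 60 µM downward over six points, against 10 nM purified firefly luciferase using Km concentrations of substrates (10 uM D-luciferin, 10 uM ATP) in Tris acetate pH 7.5 buffer; luminescence output.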
ELG1 genotoxic – induces genotoxicity in HEK293T cells with luciferase-tagged ELG1. Potency, µM (highest dose often 46 µM), actives largely listed as activators. 330,000 compounds, 1.3% hits. HEK293T ELG1-luciferase reporter, luminescence, 16 h; also: nearly all actives have a fitted effect of over 60% in size
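After overnight (16 hr) compound treatment at 37 °C, ELG1-luciferase HEK293T cells were lysed with ONE-Glo; luminescence quantified 30 min later at room temperature.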
NPC1 prom act – activators of NPC1 promoter; 320,000 compounds, 2.4% hits; Potency, µM (highest dose often 9.22 µM), hits mostly activators; AID 485313; Huh7 NPC1 promoter luciferase reporter, 24 h; also: nearly all actives have a fitted effect of over 60% in size
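Stably transfected Huh7 (NPC1 promoter→luciferase), 1500 cells/well in Opti-MEM + 10% FBS, 2 h settle, then compound 24 h at 37 °C. Luminescence after 10 min with Amplite reagent.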
ELG1 FLuc counter – luciferase inhibition in cell-free luciferin readout for ELG1 hits; cell-free firefly luciferase luminescence counter-screen, ViewLux; shares compounds with ELG1 repair inh; 350 compounds, 3% hits; AID 624247; Potency, µM (doses to about 46.1 µM), hits mostly inhibitors
ELG1 Luc conf – inhibits ELG1-dependent DNA repair in HEK293T cells, confirmed; shares compounds with ELG1 repair inh; 670 compounds, 68% hits; HEK293T ELG1-luciferase levels, luminescence; cells co-treated with 5-fluorouridine; Potency, µM (titrated, usually from 46.1 µM), most hits filed as inhibitors; also: nearly all actives have a fitted effect of over 55% in size
ELG1-Luc MMS – confirmation of human ELG1 repair inhibitors, MMS stimulated. shares compounds with ELG1 repair inh. HEK293T luciferase-tagged ELG1 level, MMS stimulated. Potency, µM (doses to about 46.1 µM), actives largely listed as inhibitors. 670 compounds, 53% hits; also: nearly all actives have a fitted effect of over 60% in size
ELG1 5-FU – confirmation of ELG1 repair inhibitors: viability with 5FU. cell viability with 5-FU, ELG1-dependent repair. Potency, µM (series often up to 46.1 µM), most hits filed as cytotoxic. shares compounds with ELG1 repair inh. 670 tested, under 10 active;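 also: ELG1-luc HEK293T cells cotreated with 5-fluorouridine at 10 µM final; viability measured 16 h after compound addition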
ELG1 MMS viab – confirmation of ELG1 repair inhibitors: viability with MMS; shares compounds with ELG1 repair inh; Cell viability with MMS, ELG1-dependent DNA repair; Potency, µM (doses to about 46.1 µM), hits mostly cytotoxic; 670 compounds, 33% hits;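 also: ELG1-luc HEK293T cells co-treated with 10 µM MMS; viability read 16 h after compound addition; nearly all actives have a fitted effect of over 60% in size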
Cell viab unstim – affects unstimulated cell viability, ELG1 hit counter-screen | Potency, µM (series often up to 45.9 µM), actives largely listed as cytotoxic | shares compounds with ELG1 repair inh | AID 624252 | 900 compounds, 8% hits | cell viability counter-screen, unstimulated, luminescence;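 also: compound exposure lasted 16 hours before reading; nearly all actives have a fitted effect of over 55% in size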
FLuc enzyme – inhibits purified firefly luciferase, counter-screen for ELG1 hits; shares compounds with ELG1 repair inh; purified firefly luciferase, luminescence counter-screen; Potency, µM (titrated, usually from 57.5 µM), most hits filed as inhibitors; 350 compounds, 10% hits
Large screens that a line does not name were inactive (follow-up assays come after a bar, where shown). A selection: hits, their analogues and other compounds. The true share with any hit is near 9.2%. Calls follow the shape of the dose curve; as a rule, active = well fitted curve in the direction sought with a large enough effect; inconclusive = small, poorly fitted or top-dose-only effect, or another doubt; inactive = no such curve, though single readings can be large; an effect the other way counts as inactive or inconclusive.

COc1ccc(-c2cc(C(F)(F)F)n3ncc(C(=O)NCc4ccco4)c3n2)cc1	ELG1 repair inh 1.3µM | ELG1 FLuc counter inactive | ELG1 Luc conf 1.8µM | ELG1-Luc MMS inconclusive | ELG1 5-FU inconclusive | ELG1 MMS viab inactive | Cell viab unstim inactive | FLuc enzyme inactive
O=C(c1nc2nc(-c3ccccc3)cc(C(F)(F)F)n2n1)N1CCCCC1	ELG1 repair inh 3.3µM | ELG1 Luc conf inactive | ELG1-Luc MMS inactive | ELG1 5-FU inactive | ELG1 MMS viab inactive | Cell viab unstim inactive
CCOC(=O)c1c(C)[nH]c(C(=O)N2CCc3cc(OC)c(OC)cc3C2)c1C	ELG1 repair inh 1.46µM (no result: SMN2 splice enh) | ELG1 Luc conf 3.53µM | ELG1-Luc MMS inconclusive | ELG1 5-FU inconclusive | ELG1 MMS viab inactive | Cell viab unstim inactive
Cn1ncc(Br)c1C(=O)N/N=C/c1cccc(OC2CSC2)c1	ELG1 repair inh 4.1µM | ELG1 Luc conf inactive | ELG1-Luc MMS inactive | ELG1 5-FU inactive | ELG1 MMS viab inconclusive | Cell viab unstim inactive
COc1c(F)c(F)c(C(=O)Nc2ccc(N3CCN(Cc4ccccc4)CC3)cc2)c(F)c1F	ELG1 repair inh inconclusive
COc1ccc(NC(=O)N2CCNC(=O)C2CC(=O)Nc2ccc(F)cc2)cc1 (configuration not stated)	none (no result: SMN2 splice enh)
CSc1cccc(NC(=O)Nc2ccc(Cl)cc2)c1	ELG1 repair inh inconclusive, FLuc counter inconclusive
COc1ccc(C(=O)/C=C/N(C)C)cc1OC	none
O=c1c2ccccc2nc(COc2ccccc2)n1/N=C/c1c[nH]c2ccccc12	ELG1 repair inh 2.3µM | ELG1 Luc conf 6.3µM | ELG1-Luc MMS inactive | ELG1 5-FU inconclusive | ELG1 MMS viab inactive | Cell viab unstim inconclusive
CCOC(=O)c1nc(Nc2ccc(C(C)=O)cc2)c2ccccc2n1	ELG1 repair inh 1.6µM | ELG1 Luc conf 2.8µM | ELG1-Luc MMS inconclusive | ELG1 5-FU inconclusive | ELG1 MMS viab inactive | Cell viab unstim inactive
COc1ccc(-c2csc(NC(=O)c3ccc(OCC(=O)N4CCOCC4)c(OC)c3)n2)cc1OC	ELG1 repair inh 4.6µM, FLuc counter inconclusive | ELG1 Luc conf 4µM | ELG1-Luc MMS 14µM | ELG1 5-FU inconclusive | ELG1 MMS viab 25µM | Cell viab unstim 16µM
NS(=O)(=O)c1ccc(CCNC(=O)Cc2ccc(S(=O)(=O)N3CCOCC3)s2)cc1	none (no result: SMN2 splice enh)
CC1(C)Cc2c(C#N)c(SCc3ccccc3)nc(N3CCOCC3)c2CO1	ELG1 repair inh 2.31µM | ELG1 Luc conf 2.23µM | ELG1-Luc MMS inactive | ELG1 5-FU inconclusive | ELG1 MMS viab inactive | Cell viab unstim inactive
COc1cc(C2N(C)C(=O)c3ccccc3N2C)ccc1O (configuration not stated)	none (no result: SMN2 splice enh)
Cc1ccccc1NC(=O)Cc1c(O)c2ccccc2[nH]c1=O	none
CNc1ccc(/C=C2\C=Cc3ccccc32)cc1	none (no result: ELG1 repair inh, SMN2 splice enh, Rab9 prom act, FLuc counter, ELG1 genotoxic, NPC1 prom act) | ELG1 FLuc counter inactive | Cell viab unstim inactive | FLuc enzyme 0.73µM
COc1c(N2C[C@@H]3CCCN[C@H]3C2)c(F)cc2c(=O)c(C(=O)O)cn(C3CC3)c12	none (no result: ELG1 repair inh, Rab9 prom act, FLuc counter, ELG1 genotoxic, NPC1 prom act)
CSc1nc(N)nc2c1ncn2CC(=O)N1CCN(Cc2c(C)cc(C)cc2C)CC1	ELG1 repair inh 2.31µM (no result: SMN2 splice enh, Rab9 prom act, FLuc counter, NPC1 prom act) | ELG1 Luc conf inconclusive | ELG1-Luc MMS 0.705µM | ELG1 5-FU inactive | ELG1 MMS viab 1.25µM | Cell viab unstim inconclusive
CCOc1ncccc1C(=O)Nc1cc(C(F)(F)F)ccc1N1CCOCC1	none (no result: SMN2 splice enh)
O=NN(CCc1ccncc1)c1ccc(OCc2ccccc2)cc1	ELG1 repair inh 0.82µM | ELG1 FLuc counter inactive | ELG1 Luc conf inconclusive | ELG1-Luc MMS 2.8µM | ELG1 5-FU inactive | ELG1 MMS viab 3.5µM | Cell viab unstim inactive | FLuc enzyme inactive
Cc1ccc(C2CC(C(F)(F)F)n3ncc(C(=O)NCc4ccco4)c3N2)cc1 (configuration not stated)	none | ELG1 FLuc counter inactive | ELG1 Luc conf 28µM | ELG1-Luc MMS inactive | ELG1 5-FU inconclusive | ELG1 MMS viab inactive | Cell viab unstim inactive | FLuc enzyme inactive
O=C(CSc1nc2ccccc2c(=O)n1-c1ccccc1)N/N=C/C=C/c1ccccc1[N+](=O)[O-]	ELG1 repair inh 2.9µM | ELG1 FLuc counter inactive | ELG1 Luc conf 10µM | ELG1-Luc MMS inactive | ELG1 5-FU inconclusive | ELG1 MMS viab inconclusive | Cell viab unstim inactive | FLuc enzyme inactive
Cc1oc2cc3oc(=O)c(CC(=O)O)c(C)c3cc2c1-c1ccccc1	none (no result: SMN2 splice enh)
CCc1ccccc1NC(=O)c1cnc(N2CCCCC2)c2ccccc12	none (no result: ELG1 repair inh, SMN2 splice enh, Rab9 prom act, ELG1 genotoxic, NPC1 prom act)
Cc1ccc(N(CC(=O)NCCSc2nc3ccccc3s2)S(=O)(=O)c2ccccc2)c(C)c1	ELG1 repair inh inconclusive
CCn1ccc(C(=O)N2CCN(c3ncccn3)CC2)n1	none (no result: SMN2 splice enh)
COCC(=O)/C=C1\Sc2ccccc2N1C	ELG1 repair inh inconclusive
